Vaccinia Venus = vaccinia inhibition (Venus reporter) | Vaccinia virus Venus reporter expression, fluorescence | Potency, µM (highest dose often 36.5 µM), inactives show at the top dose activity change, negative = inhibition, most hits filed as inhibitors | 0.46% of 330,000 active | AID 720580; calls by dose curve; tested in A549 cells; further: potency means the concentration at half of the fitted maximal effect; on the % scale 0 is the no-effect control and ±100 the full control effect; nearly all actives have a fitted effect of over 30% in size
LASV entry inh = inhibitors of Lassa virus binding or cell entry. 1.2% of 300,000 active. Lassa virus pseudotype entry inhibition, cell reporter. Potency, µM (series often up to 37.9 µM), without a hit: at the highest dose activity change, negative = inhibition, usual class: inhibitors; calls by dose curve; tested in HEK293 cells; further: potency means the concentration at half of the fitted maximal effect; on the % scale 0 is the no-effect control and ±100 the full control effect; nearly all actives have a fitted effect of over 50% in size
MARV entry inh = blocks Marburg virus binding to or entry into cells | Marburg virus pseudotyped entry inhibition, cell reporter | Potency, µM (doses to about 37.8 µM), for the others: top-dose activity change, negative = inhibition, most hits filed as inhibitors | 1.8% of 300,000 active | AID 540276; calls by dose curve; tested in HEK293 cells; further: potency means the concentration at half of the fitted maximal effect; on the % scale 0 is the no-effect control and ±100 the full control effect
VACV mCherry inh = inhibitors of vaccinia virus infection (mCherry reporter signal). Vaccinia virus mCherry reporter infection, fluorescence. Potency, µM (titrated, usually from 36.5 µM), without a hit: at the top dose activity change, negative = inhibition, hits mostly inhibitors. 0.63% of 310,000 active. AID 720579; calls by dose curve; tested in A549 cells; further: potency means the concentration at half of the fitted maximal effect; on the % scale 0 is the no-effect control and ±100 the full control effect; nearly all actives have a fitted effect of over 35% in size
Shiga toxin inh = blocks Shiga toxin action in Vero cells | Vero cells, Shiga toxin protein synthesis inhibition reporter | inhibition, % at 38.7 µM | 9.2% of 290,000 active | AID 2315; in the data active means inhibition mostly above about 28%, no sharp cut-off; inactive means mostly below about 43%; further: 0% is about no effect
CHX counter = counter-screen for Shiga toxin inhibitors: cycloheximide protein synthesis inhibition; cell reporter, cycloheximide protein synthesis inhibition counterscreen; max response, %; 12% of 300,000 active; AID 2314; in the data active means max response mostly above about 13%, no sharp cut-off; inactive means mostly below about 14%; further: read at 38.3 µM for the half of the compounds with a filed dose; 0% is about no effect
Numbers without * were called inactive; [ ] = remark or other dose. The full list was thinned out, with hits kept by preference.

What do the screens show for `COc1cccc(C2=CC(c3cccc(OC)c3OC(F)F)n3nnnc3N2)c1` (configuration not stated)?
Vaccinia Venus: -22.5%; LASV entry inh: -0.7%; MARV entry inh: -22.0%; VACV mCherry inh: -27.5%; Shiga toxin inh: 8.1; CHX counter: 16.7*

How did O=C(NCCCN1CCCC1=O)c1ccc(OCc2ccccc2)cc1 do in these assays?
LASV entry inh: 8.7%; MARV entry inh: inconclusive; Shiga toxin inh: 44.7; CHX counter: 28.0*

Results for Cc1ccc(S(=O)(=O)N2CCC(C(=O)N3CCC3)CC2)cc1 ?
Vaccinia Venus: -3.9%; LASV entry inh: -1.1%[46.1 µM]; MARV entry inh: 3.4%[46.1 µM]; VACV mCherry inh: -11.6%; Shiga toxin inh: 67.2*; CHX counter: 45.1*

How did S=C(Nc1ccccc1Cl)N1CCC(c2ccccc2)C1 (configuration not stated) do in these assays?
Vaccinia Venus: -3.5%; LASV entry inh: 1.4%; MARV entry inh: 19.8%[46.1 µM]; VACV mCherry inh: 10.1%; Shiga toxin inh: 130.9*; CHX counter: 44.3*

Results for Cc1ccc(Cl)cc1NC(=O)c1nnn(Cc2ccccc2)c1N ?
Vaccinia Venus: -29.4%; LASV entry inh: -4.6%[46.1 µM]; MARV entry inh: inconclusive; VACV mCherry inh: inactive

How did COc1cc(/C=N/Nc2nc(-c3ccc(S(=O)(=O)N(C)C)cc3)cs2)ccc1O do in these assays?
Shiga toxin inh: 50.2*; CHX counter: 13.4*

What do the screens show for `CCOC(=O)C(C)n1cnc2c(nnn2-c2ccc(OC)cc2)c1=O` (configuration not stated)?
LASV entry inh: 15.4%; MARV entry inh: 13.1%; Shiga toxin inh: 85.7*; CHX counter: 31.6*

How did Cc1ccc(CNC(=O)c2ccc3c(c2)c(C)c(C)n3Cc2ccc(Cl)cc2)o1 do in these assays?
Vaccinia Venus: -25.3%; LASV entry inh: 0.5%[46.1 µM]; VACV mCherry inh: -26.8%

What do the screens show for `Cc1cc(C(=O)Cn2nnc3ccccc3c2=O)c(C)n1Cc1cccs1`?
Vaccinia Venus: inconclusive; LASV entry inh: inconclusive; MARV entry inh: inconclusive; VACV mCherry inh: inconclusive; Shiga toxin inh: 52.2; CHX counter: 36.5*

What do the screens show for `CC1CCc2c(sc(/N=C/N(C)C)c2C#N)C1` (configuration not stated)?
Vaccinia Venus: -5.7%; LASV entry inh: -14.4%[46.1 µM]; MARV entry inh: inconclusive; VACV mCherry inh: -7.6%; Shiga toxin inh: 60.3*; CHX counter: 37.0*

How did COc1ccc2c(c1OC)C(=O)OC2n1c(O)c(N=NC(C)=O)c2ccccc21 (configuration not stated) do in these assays?
Vaccinia Venus: -14.4%; LASV entry inh: 5.6%; MARV entry inh: -2.0%[46.1 µM]; VACV mCherry inh: -8.3%; Shiga toxin inh: -4.2; CHX counter: -2.9

Results for Cc1cc(C)n2nc(CC(=O)NNC(=O)c3ccccc3Cl)nc2n1 ?
Shiga toxin inh: -9.5; CHX counter: 4.8

Results for Cn1c(SCc2ccccn2)nnc1-c1ccncc1 ?
LASV entry inh: 0.3%; MARV entry inh: 15.7%; Shiga toxin inh: 2.4; CHX counter: 30.1

What do the screens show for `COc1cc(/C=N/NC(=O)c2nc(-c3ccccc3)n(-c3ccccc3)n2)ccc1O`?
Vaccinia Venus: -6.6%; LASV entry inh: -9.8%; MARV entry inh: 35.8%; VACV mCherry inh: -1.1%; Shiga toxin inh: -8.7; CHX counter: -2.2

Results for O=C(CCC1CCCC1)NCc1cccs1 ?
Vaccinia Venus: -10.9%; LASV entry inh: 4.3%; MARV entry inh: 18.0%; VACV mCherry inh: -13.3%; Shiga toxin inh: 99.5; CHX counter: 25.8*

Results for O=C(Nc1cccc([N+](=O)[O-])c1)C1COc2ccccc2O1 (configuration not stated) ?
Shiga toxin inh: 15.1; CHX counter: 11.3*

Results for CC(=O)Nc1sc2c(c1C#N)CCCC2 ?
Vaccinia Venus: -9.6%; LASV entry inh: 7.3%; MARV entry inh: 19.7%[46.1 µM]; VACV mCherry inh: inactive; Shiga toxin inh: 0.9; CHX counter: 3.9

Results for N/C(Cc1cccc2ccccc12)=N\OC(=O)c1ccccc1F ?
Vaccinia Venus: -8.0%; LASV entry inh: 12.5%; MARV entry inh: 28.0%; VACV mCherry inh: inactive; Shiga toxin inh: 23.2; CHX counter: 22.7*

Results for CCOC(=O)c1cccc(NC(=O)CSc2nc3cc4ccccc4cc3[nH]2)c1 ?
Vaccinia Venus: 5.7%; LASV entry inh: -12.1%[46.1 µM]; MARV entry inh: 4.1%[46.1 µM]; VACV mCherry inh: inactive

What do the screens show for `CCn1c(C)nc2cc(-c3nc4n(n3)Cc3ccccc3-4)ccc21`?
Vaccinia Venus: inconclusive; LASV entry inh: inconclusive; MARV entry inh: inconclusive; Shiga toxin inh: -21.7; CHX counter: -9.7

Results for CC(C)(C)NC(=O)COC(=O)/C=C/c1ccc(F)cc1 ?
Vaccinia Venus: -4.8%; LASV entry inh: -6.6%; MARV entry inh: 15.0%; VACV mCherry inh: -15.5%; Shiga toxin inh: 42.7; CHX counter: 24.0*

How did COc1ccc(NC(=O)c2sc(SC)nc2N)cc1 do in these assays?
Vaccinia Venus: -21.7%; LASV entry inh: 11.5%; MARV entry inh: 21.4%; VACV mCherry inh: -24.5%; Shiga toxin inh: 47.8; CHX counter: 39.0*

How did COc1ccc(OC)c(C(=O)Cn2nnc3ccccc3c2=O)c1 do in these assays?
LASV entry inh: 17.5%; MARV entry inh: 13.1%; Shiga toxin inh: -5.3; CHX counter: -2.7

How did CCOc1cccc(NC(=O)C2CC(=O)N(C)C(=Nc3ccc(F)cc3)S2)c1 (configuration not stated) do in these assays?
Vaccinia Venus: -3.4%; LASV entry inh: -19.5%[46.1 µM]; VACV mCherry inh: inactive

What do the screens show for `CCN1C(=O)c2cccc3c(S(=O)(=O)NCc4ccco4)ccc1c23`?
LASV entry inh: 1.2%; MARV entry inh: -24.3%; Shiga toxin inh: 18.4*; CHX counter: 23.1*

What do the screens show for `CCCCSc1nnc2c(n1)OC(c1ccc(C)s1)Nc1ccccc1-2` (configuration not stated)?
Vaccinia Venus: -15.9%; LASV entry inh: 27.5%[46.1 µM]; MARV entry inh: 27.5%[46.1 µM]; VACV mCherry inh: -11.8%

How did Nn1c(CSc2nc3ccccc3o2)nnc1CSc1nc2ccccc2o1 do in these assays?
Vaccinia Venus: -8.7%; LASV entry inh: inconclusive; MARV entry inh: 6.7%; VACV mCherry inh: inactive; Shiga toxin inh: -10.2; CHX counter: -3.2

How did Cc1sc2ncn(CC(=O)N(C)c3ccc(Br)cc3)c(=O)c2c1S(=O)(=O)N1CCC(C)CC1 do in these assays?
Vaccinia Venus: 2.0%; LASV entry inh: 2.8%[46.1 µM]; MARV entry inh: inconclusive; VACV mCherry inh: -18.5%

Results for Cc1cc(C(=O)COC(=O)c2ccc(N)cc2)c(C)n1-c1c(C)n(C)n(-c2ccccc2)c1=O ?
Vaccinia Venus: -11.4%; LASV entry inh: 0.7%; MARV entry inh: inconclusive; VACV mCherry inh: -4.7%; Shiga toxin inh: -7.0; CHX counter: -0.8

What do the screens show for `Cc1ccc(C)c(Nc2nc(N)c3ccccc3n2)c1`?
Vaccinia Venus: -20.8%; LASV entry inh: -8.4%[46.1 µM]; MARV entry inh: inconclusive; VACV mCherry inh: -5.2%; Shiga toxin inh: 72.5*; CHX counter: 25.6*

Results for CCOC(=O)c1cc2ccc3ccccc3c2oc1=O ?
Shiga toxin inh: 3.6; CHX counter: 2.5

Assay outcomes deposited in PubChem BioAssay by National Center for Advancing Translational Sciences (NCATS).
